Source: PubChem BioAssay
A selection: hits, their analogues and other compounds. The true share with any hit is near 21%.
CYP2C9 act – human CYP2C9 activators, primary screen, biochemical, luminescence. recombinant CYP2C9, luciferin-H conversion; active compounds read high; factor 1 = untreated enzyme, 0 = blocked. activation factor at 5 µM. 96,000 compounds, 1.4% hits;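 active = activation factor of 2 or more for CYP2C9 at a 5 µM dose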;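 also: 0 = sulfaphenazole-blocked wells and 1 = vehicle-only wells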
MRP resist rev – reversal of MRP1-mediated doxorubicin resistance, primary screen, H69AR cells, doxorubicin co-treatment; H69AR cells + 2 uM doxorubicin, CellTiter-Glo, 72 h; differential viability (reversal), % at 10 µM; 85,000 compounds, 0.04% hits;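 active = viability drop by adding the cancer drug above about 55%, with treated viability meeting a 40% cutoff, limit read from the data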;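 also: viability without doxorubicin minus viability with 2 µM doxorubicin for each compound; larger differential means the compound sensitizes cells more to doxorubicin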
MRP-1 activ – H69AR viability gain despite doxorubicin, primary screen, MRP-1 activator project, H69AR cells, CellTiter-Glo | viability rescue | viability increase, % at 10 µM | 140,000 compounds, 0.61% hits;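 active = viability gain under doxorubicin at or above a set limit, the compound median plus 3 SD, cut at about 4.7% in these data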;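 also: MRP-1 overexpressing cells given doxorubicin 25 µM after compound pretreatment; 18-22 h compound pretreatment then 72 h with doxorubicin before readout; 0% = doxorubicin-only wells and 100% = vehicle-treated cells without doxorubicin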
CYP2C19 activ – human CYP2C19 activators, primary screen, biochemical, luminescence | activation factor at 5 µM | recombinant CYP2C19, luciferin-H EGE luminescence; active compounds read high; 0 = fully inhibited enzyme, 1 = untreated enzyme | AID 1025, 2008 | 96,000 tested, under 10 active | Cytochrome P450 2C19 (Homo sapiens), P33261;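 active = activation factor of at least 2 at 5 µM in the primary screen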;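 also: 0 = wells with 2.5 mM tranylcypromine and 1 = vehicle-only wells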
Target sequence (P33261 whole entry, looked up): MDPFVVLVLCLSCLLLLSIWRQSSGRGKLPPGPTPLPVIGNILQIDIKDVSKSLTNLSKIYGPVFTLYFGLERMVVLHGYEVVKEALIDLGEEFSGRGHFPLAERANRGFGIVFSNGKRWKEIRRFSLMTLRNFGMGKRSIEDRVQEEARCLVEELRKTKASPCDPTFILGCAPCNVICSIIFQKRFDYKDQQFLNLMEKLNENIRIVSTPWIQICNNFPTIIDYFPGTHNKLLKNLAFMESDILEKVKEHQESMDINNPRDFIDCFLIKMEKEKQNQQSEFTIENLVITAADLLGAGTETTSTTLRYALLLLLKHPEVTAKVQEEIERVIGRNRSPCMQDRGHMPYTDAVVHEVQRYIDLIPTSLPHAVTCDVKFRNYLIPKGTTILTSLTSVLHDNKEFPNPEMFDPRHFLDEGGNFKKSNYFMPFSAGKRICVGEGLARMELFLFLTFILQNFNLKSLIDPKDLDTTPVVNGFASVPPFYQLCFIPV
CYP2C9 inh – blockers of cytochrome P450 2C9 activity – biochemical, luminescence, ADME assay, primary screen; 96,000 compounds, 20% hits; CYP2C9 Supersomes, luciferin-H conversion; AID 777, 2007; inhibition, % at 5 µM;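 active = blocking of liver enzyme CYP2C9 beyond about 50% at 5 µM, limit read from the data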
CYP2C19 inh – blockers of cytochrome P450 2C19 activity – biochemical, luminescence, ADME assay, primary screen | P33261 | CYP2C19 Supersomes, luciferin-H EGE luminescence, 30 min | inhibition, % at 5 µM | 96,000 compounds, 21% hits;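 active = CYP2C19 inhibition above a set limit at 5 µM in the primary screen, cut at about 50% in these data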;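 also: plate controls were negative control wells for no effect and 2.5 mM tranylcypromine positive control for full effect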
Active calls of the source: *.

O=C(Nc1nc(-c2ccc(-c3ccccc3)cc2)cs1)C1CCCO1 (configuration not stated) was read as CYP2C9 act 0.9, MRP resist rev 9, MRP-1 activ 0, CYP2C19 activ 0.9, CYP2C9 inh 11 and CYP2C19 inh 10.
For COc1cccc(-c2csc(N3CCN(S(=O)(=O)c4ccc(F)cc4)CC3)n2)c1 the results were CYP2C9 act 0.9, MRP resist rev 9, MRP-1 activ 1, CYP2C19 activ 1, CYP2C9 inh 13 and CYP2C19 inh -4.
Screening COc1cccc(-n2c(SCc3cc(=O)oc4cc(O)c(O)cc34)nc3ccccc3c2=O)c1 returned MRP-1 activ -1.
`Cc1oc(-c2ccc(Cl)cc2)nc1CN1CCCC(C(=O)N2CCN(C(=O)c3ccco3)CC2)C1` (configuration not stated) gave CYP2C9 act 0.5, MRP resist rev 1, MRP-1 activ -2, CYP2C19 activ 0.4, CYP2C9 inh 52* and CYP2C19 inh 55*.
Cc1ccccc1C(=O)c1cccn1CC(=O)NCCN1CCN(c2cccc(C)c2C)CC1 was read as CYP2C9 act 0.5, MRP resist rev -25, MRP-1 activ -3, CYP2C19 activ 0.2, CYP2C9 inh 46 and CYP2C19 inh 83*.
`COCCn1c(SCC(=O)c2ccc(CNC(C)=O)o2)nc2ccccc2c1=O` gave CYP2C9 act 0.9, MRP resist rev 11, MRP-1 activ -2, CYP2C19 activ 0.8, CYP2C9 inh 11 and CYP2C19 inh 17.
Screening O=C(Oc1cccc(N2C(=O)CCC2=O)c1)C1CC(=O)N(c2ccc(F)cc2)C1 (configuration not stated) returned CYP2C9 act 0.9, MRP resist rev 5, MRP-1 activ -1, CYP2C19 activ 1.1, CYP2C9 inh 8 and CYP2C19 inh -13.
`C=CCc1c(C)nc(SCC(=C)C)[nH]c1=O` gave CYP2C9 act 0.8, MRP resist rev 30, MRP-1 activ 0, CYP2C19 activ 0.5, CYP2C9 inh 17 and CYP2C19 inh 55*.
Screening Fc1ccccc1CSc1nc2ncccc2[nH]1 returned CYP2C9 act 0.6, MRP-1 activ 0, CYP2C19 activ 0.3, CYP2C9 inh 36 and CYP2C19 inh 66*.
CCOc1ccc(N2C(=O)CC(SC(=NC)Nc3cccc(F)c3)C2=O)cc1 (configuration not stated) was read as CYP2C9 act 0.7, MRP resist rev 1, MRP-1 activ 1, CYP2C19 activ 0.8, CYP2C9 inh 35 and CYP2C19 inh 18.
Screening CC(=O)N1CCN(C(=S)c2ccc(N(C)C)cc2)CC1 returned CYP2C9 act 0.9, MRP resist rev 12, MRP-1 activ -1, CYP2C19 activ 0.8, CYP2C9 inh 8 and CYP2C19 inh 16.
O=C(COc1ccc(Br)cc1CO)Nc1ccc(F)cc1 was read as CYP2C9 act 0.1, MRP resist rev 21, MRP-1 activ 0, CYP2C19 activ 0, CYP2C9 inh 88* and CYP2C19 inh 99*.
Screening CCOC(=O)c1sc2nccc(N(C)C)c2c1N=CNOCc1ccccc1 returned CYP2C9 act 0.3, MRP resist rev -14, MRP-1 activ -1, CYP2C19 activ 0.4, CYP2C9 inh 72* and CYP2C19 inh 61*.
`CCCCNS(=O)(=O)c1ccc(OC)c(Cl)c1Cl` gave CYP2C9 act 1.6, MRP resist rev 9, MRP-1 activ -2, CYP2C19 activ 0.5, CYP2C9 inh -59 and CYP2C19 inh 52*.
For Cn1c(SC/C=C/c2ccccc2)nnc1-c1ccco1 the results were MRP resist rev 6 and MRP-1 activ -4.
Screening COc1ccc(C(=O)C(CN2CCCC2)c2ccccc2)cc1 (configuration not stated) returned CYP2C9 act 0.8, MRP resist rev 0, MRP-1 activ -3, CYP2C19 activ 0.8, CYP2C9 inh 18 and CYP2C19 inh 17.
`COc1cc(OC)cc(C(=O)NCc2nc(-c3ccccc3)no2)c1` gave CYP2C9 act 0.4, MRP resist rev 16, MRP-1 activ -2, CYP2C19 activ 0.3, CYP2C9 inh 61* and CYP2C19 inh 73*.
Screening CCCC1CCC(C(=O)Nn2cnc3ccccc3c2=O)CC1 (configuration not stated) returned CYP2C9 act 0.4, MRP resist rev 5, MRP-1 activ 1, CYP2C19 activ 0.4, CYP2C9 inh 56* and CYP2C19 inh 58*.
Screening O=C1CCCCC1Sc1nnc(Cc2cccs2)n1CCc1ccccc1 (configuration not stated) returned CYP2C9 act 0.3, MRP resist rev -8, MRP-1 activ -4, CYP2C19 activ 0.3, CYP2C9 inh 70* and CYP2C19 inh 68*.
`CCOc1cccc(=O)c2c(C)oc(C)c12` gave CYP2C9 act 0, MRP resist rev 17, MRP-1 activ -4, CYP2C19 activ 0.8, CYP2C9 inh 95* and CYP2C19 inh 22.
`O=C(CNC(=O)c1cccs1)c1ccc(F)cc1` gave MRP resist rev -4 and MRP-1 activ 1.
CCN1CCN(C(=O)c2cc3sccc3n2CC(=O)c2ccccc2)CC1 was read as CYP2C9 act 0.6, MRP resist rev 11, MRP-1 activ -2, CYP2C19 activ 0.4, CYP2C9 inh 42 and CYP2C19 inh 59*.
Screening Fc1ccc(CNc2ccc(CNc3ncn[nH]3)cc2)cc1 returned CYP2C9 act 0.7, MRP resist rev -1, MRP-1 activ -2, CYP2C19 activ 0.4, CYP2C9 inh 33 and CYP2C19 inh 64*.
Screening Cc1ccc(C(=O)NCCCc2ccccc2)s1 returned MRP-1 activ 1.
For Cn1cc(SCC(=O)Nc2nc3ccccc3s2)c2ccccc21 the results were CYP2C9 act 1.3, MRP resist rev 14, MRP-1 activ -4, CYP2C19 activ 1.2, CYP2C9 inh -29 and CYP2C19 inh -20.
Screening Cc1cc(OCCCCCNCCO)cc(C)c1Cl returned CYP2C9 act 0.8, MRP resist rev -8, MRP-1 activ -6, CYP2C19 activ 0.8, CYP2C9 inh 16 and CYP2C19 inh 17.
Screening Cc1ccc(C[n+]2cccc(-c3ccccc3)c2)c(C)c1 returned MRP-1 activ -2.
`COc1cc(C(=S)N2CCOCC2)cc(OC)c1OS(=O)(=O)c1ccc(NC(C)=O)cc1` gave CYP2C9 act 0.6, MRP-1 activ -5, CYP2C19 activ 0.4, CYP2C9 inh 36 and CYP2C19 inh 58*.
